Measurements: a collection of fitness landscapes (doi:10.1126/science.1257360)
In all, about 140,000 sequences were measured (“enrichment ratio after two sorts for PhoP signalling”: median about 0, highest 2% from about 11 on). What follows is part of a selection rich in the highest values, with near analogues and random picks from the rest.

B1: PhoQ; a variant is named by its letters at X, in order, P23837 (parent)
chain: MKKLLRLFFPLSLRVRFLLATAAVVLVLSLAYGMVALIGYSVSFDKTTFRLLRGESNLFYTLAKWENNKLHVELPENIDKQSPTMTLIYDENGQLLWAQRDVPWLMKMIQPDWLKSNGFHEIEADVNDTSLLLSGDHSIQQQLQEVREDDDDAEMTHSVAVNVYPATSRMPKLTIVVVDTIPVELKSSYMVWSWFIYVLSANLLLVIPLLWVAAWWSLRPIEALAKEVRELEEHNRELLNPATTRELTSLVRNLNRLLKSERERYDKYRTTLTDLTHSLKTPLXXLQXXLRSLRSEKMSVSDAEPVMLEQISRISQQIGYYLHRASMRGGTLLSRELHPVAPLLDNLTSALNKVYQRKGVNISLDISPEISFVGEQNDFVEVMGNVLDNACKYCLEFVEISARQTDEHLYIVVEDDGPGIPLSKREVIFDRGQRVDTLRPGQGVGLAVAREITEQYEGKIVAGESMLGGARMEVIFGRQHSAPKDE

Variants of: B1
Assay: enrichment ratio after two sorts for PhoP signalling (ratio (wild type AVST 3.29)); higher = more functional
Conditions: with PhoP (E. coli)

| Variant | enrichment ratio |
| --- | --- |
| PWWM | ≤ 0.25 |
| LMKL | ≤ 0.25 |
| AMSP | ≤ 0.25 |
| NEAG | 2.93 |
| TEMF | 5.53 |
| TEMY | 12.3 |
| TEAG | 19.7 |
| TEMI | 51.6 |
| SRMA | ≤ 0.25 |
| TRMY | 0.856 |
| KRMA | ≤ 0.25 |
| LRMY | ≤ 0.25 |
| MEAG | ≤ 0.25 |
| TEMT | 7.24 |
| TEMA | 38.6 |
| KIPV | ≤ 0.25 |
| QTVW | ≤ 0.25 |
| FSFP | ≤ 0.25 |
| AQGR | ≤ 0.25 |
| AQCQ | 31.6 |
| AQGM | 13.3 |
| AQCI | 8.62 |
| AQGD | ≤ 0.25 |
| EQCQ | ≤ 0.25 |
| AQQP | ≤ 0.25 |
| AQCA | 32.5 |

| Variant | enrichment ratio |
| --- | --- |
| AKFM | 0.887 |
| AQCS | 11.1 |
| AQFM | 12.2 |
| AIFM | ≤ 0.25 |
| NSDI | ≤ 0.25 |
| SHDW | ≤ 0.25 |
| PPSE | ≤ 0.25 |
| GEHW | ≤ 0.25 |
| SDNF | ≤ 0.25 |
| WLKM | ≤ 0.25 |
| FCKF | ≤ 0.25 |
| MLLR | ≤ 0.25 |
| FQAN | ≤ 0.25 |
| ILQV | ≤ 0.25 |
| ELVF | ≤ 0.25 |
| YMHL | ≤ 0.25 |
| ENAI | ≤ 0.25 |
| AQRM | ≤ 0.25 |
| AQWM | ≤ 0.25 |
| AQCK | 29.5 |
| EQPV | ≤ 0.25 |
| NEVC | ≤ 0.25 |
| ALLL | 8.77 |
| APLL | ≤ 0.25 |
| TGLL | 12.6 |
| GEEL | ≤ 0.25 |

| Variant | enrichment ratio |
| --- | --- |
| SRLL | 10.3 |
| GEGL | ≤ 0.25 |
| SNLL | 18.5 |
| NGLL | 3.87 |
| SPLL | ≤ 0.25 |
| GELL | 12.9 |
| CFLL | ≤ 0.25 |
| ANLL | 13.4 |
| FYWW | ≤ 0.25 |
| TYKE | ≤ 0.25 |
| SNRC | ≤ 0.25 |
| GTRN | ≤ 0.25 |
| HRVR | ≤ 0.25 |
| LSWW | ≤ 0.25 |
| ACNW | ≤ 0.25 |
| QYTV | ≤ 0.25 |
| PYEY | ≤ 0.25 |
| MGMC | 5.27 |
| FGLL | 12.6 |
| TILL | 0.421 |
| QGLL | 10.4 |
| SGLL | 19.8 |
| TDLL | 11.8 |
| KDLL | ≤ 0.25 |
| YHLL | ≤ 0.25 |
| THLL | 14 |

| Variant | enrichment ratio |
| --- | --- |
| FDLL | ≤ 0.25 |
| FGNL | ≤ 0.25 |
| NHLL | ≤ 0.25 |
| IMDM | ≤ 0.25 |
| IQAN | ≤ 0.25 |
| PYDA | ≤ 0.25 |
| PKEG | ≤ 0.25 |
| VQIN | ≤ 0.25 |
| QPDT | ≤ 0.25 |
| LCFE | ≤ 0.25 |
| CCPF | ≤ 0.25 |
| HHCS | ≤ 0.25 |
| CTLL | 0.613 |
| TTLL | 17.7 |
| SMLA | 6.54 |
| SMLS | 6.78 |
| QELL | ≤ 0.25 |
| GLLL | 11.7 |
| GLLA | ≤ 0.25 |
| SMLL | 11.2 |
| SELL | 16.3 |
| ITLL | 7.22 |
| MVLL | 7.33 |
| HWCD | 2.96 |
| RPRI | ≤ 0.25 |
| VRDD | ≤ 0.25 |

| Variant | enrichment ratio |
| --- | --- |
| KIGV | ≤ 0.25 |
| THDR | ≤ 0.25 |
| AYVL | ≤ 0.25 |
| MAPF | ≤ 0.25 |
| SDCN | 4.78 |
| WMRH | ≤ 0.25 |
| DNPC | ≤ 0.25 |
| SQLL | 12.5 |
| AGLL | 14.6 |
| GYLL | ≤ 0.25 |
| GGLL | 12.7 |
| MCLL | 8.32 |
| TNLL | 4.87 |
| MNLL | 12.4 |
| DPLL | ≤ 0.25 |
| KYLL | ≤ 0.25 |
| RGLL | ≤ 0.25 |
| QKGI | ≤ 0.25 |
| VHAG | ≤ 0.25 |
| IAYV | ≤ 0.25 |
| FDHC | ≤ 0.25 |
| EIDC | ≤ 0.25 |
| SSGH | 7.6 |
| QDTV | ≤ 0.25 |
| ILKM | ≤ 0.25 |
| MGRL | ≤ 0.25 |

| Variant | enrichment ratio |
| --- | --- |
| MGLL | 14.3 |
| STLL | 16.4 |
| VTLL | 17.8 |
| SLLL | 5.02 |
| IILL | 1.2 |
| MGGL | 4.99 |
| SALL | 18.6 |
| VYLL | ≤ 0.25 |
| VTLA | 5.19 |
| SFLL | 3.56 |
| KQLL | ≤ 0.25 |
| PQRH | ≤ 0.25 |
| LTHP | ≤ 0.25 |
| TKSQ | 2.92 |
| HTAI | ≤ 0.25 |
| KTTI | ≤ 0.25 |
| LGSF | ≤ 0.25 |
| YVWK | ≤ 0.25 |
| IDNN | ≤ 0.25 |
| ATLL | 20.5 |
| TPLL | ≤ 0.25 |
| GSLL | 14.1 |
| YTLL | 9.09 |
